# Results reported in PubChem BioAssay (EPA / NIEHS).
# Records with an inconclusive call do not appear. Calls of active or inactive are those of the source. How the source made its calls, unless noted: active means hit-call score of the fitted dose curve at least 0.9, where 1 is the maximum; inconclusive means response in the unintended direction; inactive means score below 0.9.
# Legend:
# [1] = CEETOX_H295R_ESTRADIOL_noMTC: CeeTox H295R High-throughput Steroidogenesis Assay for Estradiol, maximum tolerated concentration (MTC) filtered results only (AID 2283919; active means hit-call score of the fitted dose curve at least 0.9, where 1 is the maximum; inactive means score below 0.9); settings: actives raise or lower the signal
# Summary of the method: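 H295R human adrenal cells pre-stimulated 48 h with 10 uM forskolin, then exposed 48 h to chemical (0.1% DMSO final). Estradiol in medium measured by HPLC-MS/MS after MTBE extraction and dansyl derivatization; bidirectional fit versus DMSO, concentrations not MTT-filtered.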
# [2] = CEETOX_H295R_PROG_noMTC: CeeTox H295R High-throughput Steroidogenesis Assay for Progesterone (PROG), maximum tolerated concentration (MTC) filtered results only (AID 2283920; active means hit-call score of the fitted dose curve at least 0.9, where 1 is the maximum; inactive means score below 0.9); settings: actives raise or lower the signal
# Summary of the method: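 H295R cells; forskolin 10 uM x 48 h prestim; test cpd 48 h, 0.1% DMSO final; media progesterone via LC-MS/MS; bidirectional fit vs DMSO; no MTT-based MTC filter applied.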
# [3] = CEETOX_H295R_ESTRONE_noMTC: CeeTox H295R High-throughput Steroidogenesis Assay for Estrone, maximum tolerated concentration (MTC) filtered results only (AID 2283921; active means hit-call score of the fitted dose curve at least 0.9, where 1 is the maximum; inactive means score below 0.9); settings: actives raise or lower the signal
# Summary of the method: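 H295R cells prestimulated 48 h with 10 uM forskolin, then exposed 48 h to chemical in 0.1% DMSO; medium estrone measured by HPLC-MS/MS after MTBE extraction and dansyl derivatization, fitted bidirectionally versus DMSO without MTT-based MTC filtering.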
# [4] = CEETOX_H295R_CORTISOL_noMTC: CeeTox H295R High-throughput Steroidogenesis Assay for Cortisol, maximum tolerated concentration (MTC) filtered results only (AID 2283916; active means hit-call score of the fitted dose curve at least 0.9, where 1 is the maximum; inactive means score below 0.9); settings: actives raise or lower the signal
# Experimental: CEETOX_H295R is a cell-based, multiplexed-readout assay that uses H295R, a human adrenal gland cell line, with measurements taken at 48 hours after chemical dosing in a 96-well plate.CEETOX_H295R_CORTISOL_noMTC is one of 12 assay component(s) measured or calculated from the CEETOX_H295R assay (11 hormones and 1 viability assay). It is designed to make measurements of hormone induction, a form of inducible reporter, as detected with absorbance signals by HPLC-MS-MS technology. The concentrations for these components have not been pre-filtered for the maximum tolerated concentration (MTC) based on the MTT assay (_noMTC).Data from the assay component CEETOX_H295R_CORTISOL_noMTC was analyzed into 1 assay endpoint. This assay endpoint, CEETOX_H295R_CORTISOL_noMTC, was analyzed with bidirectional fitting relative to DMSO as the negative control and baseline of activity. […]
# Cell culture and media preparation procedures were conducted in accordance with OECD Test No. 456 guidelines, with minor modifications. […] For steroid quantification, media samples were shipped to OpAns, LLC (Durham, NC) on dry ice, and samples were thawed to room temperature prior to liquid-liquid extraction. […] Steroid hormones were separated by HPLC, eluted using a reverse phase C18 gradient with electrospray positive ionization, followed by quantification by tandem mass spectrometry (MS/MS). Data were acquired on a MassHunter Workstation Acquisition version B03.01 (Agilent Technologies, Inc.) and processed using MassHunter Quantitative Analysis for QQQ. Accuracy was determined for each hormone analyte from 3 standards to determine upper and lower limits of quantification (ULOQ and LLOQ, respectively) using a 7-point standard curve. Precision and accuracy of the extraction and quantification methods were calculated as the percent relative standard deviation (%RSD) of the spiked standards and percent spiked standard recovered, respectively. […] Test medium was removed following chemical exposure, and cell viability was evaluated in the same wells by MTT. […]
# [5] = CEETOX_H295R_CORTIC_noMTC: CeeTox H295R High-throughput Steroidogenesis Assay for Corticosterone (CORTIC), maximum tolerated concentration (MTC) filtered results only (AID 2283917; active means hit-call score of the fitted dose curve at least 0.9, where 1 is the maximum; inactive means score below 0.9); settings: actives raise or lower the signal
# Summary of the method: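 Following OECD 456 with minor changes, H295R cultures received 10 uM forskolin for 48 h, then test chemical at 0.1% DMSO for 48 h. Media steroids were extracted and measured by LC-MS/MS.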
# [6] = CEETOX_H295R_DOC_noMTC: CeeTox H295R High-throughput Steroidogenesis Assay for DOC, maximum tolerated concentration (MTC) filtered results only (AID 2283918; active means hit-call score of the fitted dose curve at least 0.9, where 1 is the maximum; inactive means score below 0.9); settings: actives raise or lower the signal
# Summary of the method: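 11-Deoxycorticosterone secreted by human adrenal H295R cells quantified by HPLC-MS/MS after 48 h chemical exposure (0.1% DMSO), following 48 h 10 uM forskolin prestimulation. Concentrations not filtered by MTT-derived MTC; bidirectional fitting.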
# PGR (gene 5241) [7] = target: PGR (gene 5241) (UniProt P06401); experiment: TOX21_PR_BLA_Followup_Antagonist_ratio: Tox21 HEK293 Progesterone Receptor (PR) Antagonism Beta-lactamase Follow-Up Assay, Ratio (AID 2283934);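 further: PR-UAS-bla HEK293T cells stimulated with 1 nM R5020 agonist for 16 hr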
# PGR (gene 5241), sequence (P06401 whole entry, looked up): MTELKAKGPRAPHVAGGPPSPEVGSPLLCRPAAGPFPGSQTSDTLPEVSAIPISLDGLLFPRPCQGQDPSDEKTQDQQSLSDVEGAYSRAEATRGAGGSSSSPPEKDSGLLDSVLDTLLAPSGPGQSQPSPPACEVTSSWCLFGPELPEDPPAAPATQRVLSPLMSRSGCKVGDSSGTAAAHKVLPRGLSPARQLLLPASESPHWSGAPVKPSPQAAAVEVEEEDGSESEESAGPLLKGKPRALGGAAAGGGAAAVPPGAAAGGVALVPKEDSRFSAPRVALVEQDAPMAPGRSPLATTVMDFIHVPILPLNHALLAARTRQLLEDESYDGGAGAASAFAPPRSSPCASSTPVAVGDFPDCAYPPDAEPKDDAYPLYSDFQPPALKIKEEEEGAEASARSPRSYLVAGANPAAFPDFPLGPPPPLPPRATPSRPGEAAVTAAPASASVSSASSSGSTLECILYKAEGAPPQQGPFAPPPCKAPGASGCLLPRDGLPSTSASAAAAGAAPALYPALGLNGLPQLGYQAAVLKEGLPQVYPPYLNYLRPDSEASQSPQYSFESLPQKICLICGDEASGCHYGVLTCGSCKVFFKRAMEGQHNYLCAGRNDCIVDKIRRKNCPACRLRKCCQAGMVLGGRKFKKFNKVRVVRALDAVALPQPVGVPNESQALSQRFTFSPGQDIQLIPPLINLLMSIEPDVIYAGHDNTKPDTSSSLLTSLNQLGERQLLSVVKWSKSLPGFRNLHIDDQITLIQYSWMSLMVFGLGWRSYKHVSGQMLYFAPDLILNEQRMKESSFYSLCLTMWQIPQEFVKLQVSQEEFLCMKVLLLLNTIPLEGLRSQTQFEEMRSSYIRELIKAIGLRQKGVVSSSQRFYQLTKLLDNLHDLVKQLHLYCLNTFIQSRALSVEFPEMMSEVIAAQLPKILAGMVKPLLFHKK
# Summary of the method: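 Antagonist mode used 1 nM R5020 (final) as agonist on a beta-lactamase reporter line in HEK293T cells. Activity was taken from the substrate cleavage ratio after 16 hr exposure.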
# [8] = TOX21_PR_BLA_Followup_Agonist_viability: Viability Assessment in the Tox21 HEK293 Progesterone Receptor (PR) Agonism Beta-lactamase Follow-Up Assay (AID 2283935);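 further: cells exposed to compound for 16 hr at 37 °C; signal loss means lower viability so actives are cytotoxic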
# Summary of the method: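 Multiplexed viability counter-screen: ATP-coupled luciferase signal measured after 30 min at room temperature, following 16 hr compound treatment of PR-UAS-bla HEK293T cells grown in charcoal-stripped serum.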
# [9] = TOX21_PR_BLA_Followup_Antagonist_viability: Viability Assessment in the Tox21 HEK293 Progesterone Receptor (PR) Antagonism Beta-lactamase Follow-Up Assay (AID 2283936);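 further: hits lower the luminescence signal meaning cytotoxicity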
# Summary of the method: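 PR-UAS-bla HEK293T cells (3,000/well, 2% charcoal-stripped FBS) given compound plus R5020 agonist, 16 h at 37C. CellTiter-Glo added after bla read, 30 min at room temperature; luminescence loss indicates cytotoxicity.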
# PGR (gene 5241) [10] = target: PGR (gene 5241) (UniProt P06401); experiment: TOX21_PR_BLA_Followup_Agonist_ratio: Tox21 HEK293 Progesterone Receptor (PR) Agonism Beta-lactamase Follow-Up Assay, Ratio (AID 2283933)
# Summary of the method: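 Agonist-mode follow-up in HEK293T cells carrying a UAS-driven beta-lactamase reporter, grown in 2% charcoal-stripped serum. Compounds act for 16 hr; activity is the ch2/ch1 cleavage ratio, with same-well CellTiter-Glo viability run in parallel.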
smiles,measurement,setting,value
O=C(Nc1ccc2c(O)c(N=Nc3ccc(N=Nc4ccc(S(=O)(=O)O)cc4)cc3)c(S(=O)(=O)O)cc2c1)c1ccccc1,outcome,[1],inactive
same,outcome,[2],inactive
same,outcome,[3],inactive
CC=Cc1ccc(OC)c(OC)c1,outcome,[4],inactive
same,AC50,[5],39.5 µM (active)
same,outcome,[6],inactive
CCCOC(=O)c1c(Cl)c(Cl)c(Cl)c(Cl)c1C(=O)OCCC,AC50,PGR (gene 5241) [7],9.87 µM (active)
same,outcome,[8],inactive
same,outcome,[9],inactive
N#Cc1ccc(CC(=O)c2cccc(C(F)(F)F)c2)cc1,AC50,PGR (gene 5241) [7],46.1 µM (active)
same,outcome,[8],inactive
same,outcome,[9],inactive
CCOC(=O)C(C#N)=C(c1ccccc1)c1ccccc1,AC50,PGR (gene 5241) [7],15.2 µM (active)
same,outcome,[8],inactive
same,outcome,[9],inactive
C=C1CC[C@H](O)C/C1=C/C=C1\CCC[C@]2(C)[C@@H]([C@H](C)/C=C/[C@H](C)C(C)C)CC[C@@H]12,outcome,PGR (gene 5241) [7],inactive
same,outcome,[9],inactive
Clc1ccc(C(c2ccccc2Cl)C(Cl)Cl)cc1 (stereo not drawn),AC50,PGR (gene 5241) [7],11 µM (active)
same,outcome,[8],inactive
same,outcome,[9],inactive
C=C[Si]1(C)O[Si](C)(C=C)O[Si](C)(C=C)O[Si](C)(C=C)O1 (stereo not drawn),outcome,[4],inactive
same,outcome,[6],inactive
same,outcome,[2],inactive
COc1ccc(OC)c(N=Nc2c(O)ccc3ccccc23)c1,outcome,[4],inactive
same,outcome,[5],inactive
same,outcome,[6],inactive
same,outcome,[2],inactive
O=C(Nc1ccc2c(c1)Cc1ccccc1-2)C(F)(F)F,outcome,PGR (gene 5241) [10],inactive
same,AC50,PGR (gene 5241) [7],19.6 µM (active)
same,outcome,[8],inactive
same,outcome,[9],inactive
O=c1c(O)c(-c2ccc(O)cc2)oc2cc(O)cc(O)c12,AC50,PGR (gene 5241) [7],43.7 µM (active)
same,outcome,[8],inactive
